PubChem BioAssay (NCI)
Values joined by “and” are separate entries in the source; they are usually repeats but may differ in a detail not shown here. Identical values can stand only once. About 79,000 compounds went through this panel and 15% of them were active in at least one assay; those are over-represented in the sample as a whole. Cut-off read from the data, not from the text of the source: active = growth inhibition above about 70%; inactive = the rest.

Assays:
[1] = NCI Yeast Anticancer Drug Screen. Data for the rad50 strain (AID 155);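 note: 0% = growth of vehicle-only cultures of the same strain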; settings: S. cerevisiae rad50 strain growth inhibition; at 50.0 µM; stronger effect = higher value
Summary of the method: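 Vehicle-treated cultures provide the reference for the growth inhibition reported for compound-exposed, repair-deficient yeast.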

[2] = NCI Yeast Anticancer Drug Screen. Data for the mec2-1 strain (AID 157); settings: S. cerevisiae mec2-1 strain, at 50.0 µM, stronger effect = higher value
Summary of the method: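 Using mec2-1 yeast: add compound, measure growth, express inhibition versus vehicle-treated cultures.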

[3] = NCI Yeast Anticancer Drug Screen. Data for the sgs1 mgt1 strain (AID 161);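 note: 0% = growth of cultures given vehicle only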; settings: S. cerevisiae sgs1 mgt1 strain, at 50.0 µM, stronger effect = higher value
Summary of the method: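 Yeast cells carrying a defined DNA-repair defect were exposed to test compounds. Growth inhibition was measured relative to vehicle-treated controls.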

[4] = NCI Yeast Anticancer Drug Screen. Data for the cln2 rad14 strain (AID 165);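 note: 0% = growth equal to vehicle treated cultures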; settings: S. cerevisiae cln2 rad14 strain, at 50.0 µM, stronger effect = higher value
Summary of the method: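 Yeast strain cln2 rad14, bearing defects in cell cycle control and DNA repair, serves as the test system; values reflect growth inhibition compared with vehicle.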

[5] = NCI Yeast Anticancer Drug Screen. Data for the bub3 strain (AID 167); settings: S. cerevisiae bub3 mutant strain, at 50.0 µM, stronger effect = higher value
Summary of the method: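 Mutant yeast screening strain plus compound; vehicle-treated cultures serve as the 0% inhibition reference.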

[6] = NCI Yeast Anticancer Drug Screen. Data for the mlh1 rad18 strain (AID 175); settings: S. cerevisiae mlh1 rad18 strain growth inhibition; at 50.0 µM; stronger effect = higher value
Summary of the method: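 Steps: expose repair-defective yeast to compound; measure growth; express inhibition against vehicle-treated controls.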

Measured: growth inhibition

CC1CCCN(C(c2ccccc2)C(O)c2ccccc2)C1 (centres undefined)
inactive: [1] 5.9% | [2] 1.35% | [3] 13.2% | [4] -19.4% | [5] 46.5% | [6] 7.6%

NC(=O)Cc1nn[nH]n1
inactive: [1] -16.4% | [2] -13.8% | [3] -27.1% | [4] 5.95% | [5] -7.35% | [6] -21.9%

CP1(=O)CCC23CCCCC21O3 (centres undefined)
inactive: [1] 7.9% | [2] -34.8% | [3] -2.3% | [4] -20.8% | [5] 11.7% | [6] -4.25%

NC(=O)COc1ccc([As]=O)cc1 (centres undefined)
inactive: [1] -1.9% | [2] -14.9% | [3] -11.9% | [4] -48.8% | [5] -33.3% | [6] -15.8%

C=C1CCC2CC1C2(C)C (centres undefined)
inactive: [1] 5.95% and 13.7% and -4.1% | [2] 0.75% and -4.25% and -15.2% | [3] 6.5% and -6.65% and -29.8% | [4] 9.45% and -27% and 2.6% | [5] 10.3% and 0.05% and -6.7% | [6] 21.4% and 2.7% and -10.2%

CC(=O)CC(C)=O.[Cl][Sb]1([Cl])[CH2]CC[CH2]1
inactive: [1] -22.4% | [2] -11.8% | [3] -17.1% | [4] -0.75% | [5] 1.25% | [6] 5.55%

CCCCC(CC)C(=O)O (centres undefined)
inactive: [1] -12.6% and 33.9% | [2] -0.3% and 11.5% | [3] -1.65% and -1.3% | [4] 0.2% and 6% | [5] -13.7% and 6.6% | [6] -10.7% and 7%

COc1ccccc1N
inactive: [1] -2.9% | [2] 1.25% | [3] 4.3% | [4] -8.05% | [5] -9.45% | [6] -17.4%

CCCCCCCN1CCC(C(=O)CC)(c2cccc(O)c2)CC1
inactive: [1] 21.6% | [2] 21.4% | [3] 33.5% | [4] -2.75% | [5] 15.9% | [6] 30.6%

C(/COc1cccnc1)=N\NC1=NCCN1
inactive: [1] -12.2% | [2] -29.6% | [3] -44.8% | [4] 3.7% | [5] -21.9% | [6] -35.9%

CNC(C)Cc1ccccc1OC (centres undefined) (tested in a mixture with another compound)
inactive: [1] -14.8% | [2] 1.9% | [3] 4.15% | [4] -35.9% | [5] 9.55% | [6] -7.7%

CCC[N+](CCC)(CCC)CCC.N#CC(C#N)=C([SH2+])[SH2+].N#CC(C#N)=C([SH2+])[SH2+].N#CC(C#N)=C([SH2+])[SH2+].[Cr+3]
inactive: [1] -3.1% | [2] 10.2% | [3] 11.8% | [4] -35% | [5] 9.1% | [6] 7.5%

CC(N)C(=O)O (centres undefined)
inactive: [1] 17.9% and -7.45% | [2] -43.1% and -5.4% | [3] 8.7% and -25.4% | [4] 5.8% and 12.2% | [5] 7.65% and -26.8% | [6] 8.2% and -9.2%

CN1CCC2=C(c3ccccc3)c3ccccc3C2C1 (centres undefined)
inactive: [1] 10.3% | [2] -0.55% | [3] 13.4% | [4] -9.85% | [5] 3.8% | [6] 3.55%

COc1cc(C2c3cc4c(c(O)c3C[C@H]3COC(=O)[C@@H]23)OCO4)cc(OC)c1O (some centres undefined)
inactive: [1] -25.7% | [2] -23.1% | [3] -16.8% | [4] 5.8% | [5] 2.85% | [6] -13.6%

CC(C)=CC1C(C(=O)OCCOc2ccccc2)C1(C)C (centres undefined)
inactive: [1] -0.75% | [2] -6.5% | [3] 10.2% | [4] -26.6% | [5] -13.6% | [6] -2.05%

CN(C)C(=O)CCl
inactive: [1] 1.85% | [2] 6.15% | [3] 20.6% | [4] 9.9% | [5] -5.55% | [6] 7.25%

Cn1cnc([N+](=O)[O-])c1C(=O)O
inactive: [1] 7.9% | [2] 25.1% | [3] 20.4% | [4] -13.2% | [5] -17.9% | [6] 6.55%

CCC1(c2ccccc2)C(=O)N(C)C(=O)N(CCCl)C1=O (centres undefined)
inactive: [1] 12.5% | [2] 8.15% | [3] -0.8% | [4] -34.5% | [5] 22.3% | [6] 3.85%
